High-throughput results: PubChem, Center for Chemical Genomics, University of Michigan
Dicer inh: human Dicer pre-microRNA cleavage inhibition. cat-ELCCA pre-miR-21 Dicer processing, chemiluminescence; stronger effect = higher value. z-score at 25 µM. 47,000 tested, 6% active. AID 1347074; in the data active = z-score above about 3, passing the limit was not always enough;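 also: higher signal means more uncleaved substrate so more Dicer inhibition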
Target sequence (Q9UPY3 whole entry, looked up): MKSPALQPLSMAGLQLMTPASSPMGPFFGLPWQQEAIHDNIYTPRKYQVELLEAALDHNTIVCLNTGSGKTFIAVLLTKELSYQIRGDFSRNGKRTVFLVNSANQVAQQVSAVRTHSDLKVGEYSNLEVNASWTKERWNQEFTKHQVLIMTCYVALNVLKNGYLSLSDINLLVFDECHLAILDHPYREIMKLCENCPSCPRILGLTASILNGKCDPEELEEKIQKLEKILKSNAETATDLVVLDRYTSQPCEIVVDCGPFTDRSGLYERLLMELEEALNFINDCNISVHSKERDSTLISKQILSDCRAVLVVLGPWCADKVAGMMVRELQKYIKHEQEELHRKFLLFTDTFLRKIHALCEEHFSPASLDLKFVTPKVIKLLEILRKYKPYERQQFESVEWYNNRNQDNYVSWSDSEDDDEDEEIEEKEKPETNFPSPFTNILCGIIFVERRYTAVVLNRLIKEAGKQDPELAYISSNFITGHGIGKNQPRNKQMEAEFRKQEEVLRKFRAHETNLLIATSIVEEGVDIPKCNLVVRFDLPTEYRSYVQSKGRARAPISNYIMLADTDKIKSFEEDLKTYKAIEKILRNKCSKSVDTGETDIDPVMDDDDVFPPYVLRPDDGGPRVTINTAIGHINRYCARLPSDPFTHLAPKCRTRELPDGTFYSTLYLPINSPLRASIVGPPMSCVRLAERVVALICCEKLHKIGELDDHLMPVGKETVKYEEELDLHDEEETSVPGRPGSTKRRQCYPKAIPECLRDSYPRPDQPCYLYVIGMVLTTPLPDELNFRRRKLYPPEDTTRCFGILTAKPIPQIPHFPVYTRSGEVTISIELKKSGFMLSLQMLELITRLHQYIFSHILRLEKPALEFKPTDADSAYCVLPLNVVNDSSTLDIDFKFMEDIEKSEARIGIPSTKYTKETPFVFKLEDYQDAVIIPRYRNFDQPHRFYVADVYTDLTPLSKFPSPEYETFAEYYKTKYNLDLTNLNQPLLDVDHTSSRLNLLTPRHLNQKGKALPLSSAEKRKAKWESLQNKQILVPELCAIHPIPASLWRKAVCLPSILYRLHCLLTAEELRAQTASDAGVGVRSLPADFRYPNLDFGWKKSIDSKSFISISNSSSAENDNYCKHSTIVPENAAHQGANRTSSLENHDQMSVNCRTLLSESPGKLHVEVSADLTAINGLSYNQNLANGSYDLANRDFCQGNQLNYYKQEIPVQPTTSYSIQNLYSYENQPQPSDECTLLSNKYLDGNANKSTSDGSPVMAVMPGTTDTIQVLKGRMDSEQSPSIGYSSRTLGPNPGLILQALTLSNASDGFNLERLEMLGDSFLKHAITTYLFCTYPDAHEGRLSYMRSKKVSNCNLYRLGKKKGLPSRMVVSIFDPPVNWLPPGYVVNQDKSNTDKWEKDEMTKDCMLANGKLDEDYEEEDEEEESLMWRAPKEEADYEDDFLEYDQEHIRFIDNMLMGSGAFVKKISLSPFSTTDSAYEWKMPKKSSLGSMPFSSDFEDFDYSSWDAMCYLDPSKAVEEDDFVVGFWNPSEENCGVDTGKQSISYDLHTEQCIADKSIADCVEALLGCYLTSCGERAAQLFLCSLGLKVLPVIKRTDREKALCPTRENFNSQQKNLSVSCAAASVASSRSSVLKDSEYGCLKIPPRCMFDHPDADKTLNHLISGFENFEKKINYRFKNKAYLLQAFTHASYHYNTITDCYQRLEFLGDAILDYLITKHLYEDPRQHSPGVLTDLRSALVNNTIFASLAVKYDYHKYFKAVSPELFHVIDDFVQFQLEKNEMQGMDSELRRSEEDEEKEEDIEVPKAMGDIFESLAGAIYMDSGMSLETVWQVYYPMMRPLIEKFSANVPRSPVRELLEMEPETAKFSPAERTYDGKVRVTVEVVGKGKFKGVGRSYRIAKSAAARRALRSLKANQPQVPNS
Each line names hits and unclear results; the compound was inactive in the other large screens. This excerpt belongs to a sample that is enriched for hits.

O=C(O)c1c(-c2ccccc2)nnc2ccccc12	none
C=CCN1C(=O)C(O)(CC(=O)c2cc(OC)ccc2OC)c2cc(Br)ccc21 (centres undefined)	Dicer inh 3.5
Cc1ccc(N=Nc2c(C)[nH]n(-c3ccccc3)c2=O)c(C)c1	none
c1ccc2c(c1)Nc1nc3ccccc3nc1N2	none
Cc1nn(C)c(NNC(=O)c2c(Cl)cccc2Cl)c1[N+](=O)[O-]	none
CCOC(=O)c1cnc2cc(C)[nH]n2c1=O	none
O=C(Nc1ccc2oc3ncccc3c(=O)c2c1)c1cc2ccccc2s1	none
COc1cc(OC)c2nc(C)c3c(c2c1)N(c1cccc(C(F)(F)F)c1)CC3	none
CC(=O)c1sc(-c2ccc(F)cc2)cc1NC(=O)CN1CCN(C(=O)c2ccc(C)cc2)CC1	none
Cc1[nH]c(=S)[nH]c(=O)c1Oc1ccc(F)cc1	none
Cn1c(SCC(=O)Nc2cccc3nsnc23)nnc1-c1ccncc1	none
CNC(=O)c1cc2c(n(-c3ccc(Cl)cc3)c1=O)CC(C)(C)CC2=O	none
CC1CCN(CC(=O)n2c3c(c4ccccc42)CCCC3)CC1	none
Cc1cc(C(F)F)n2nc(C(=O)O)nc2n1	none
Nc1nnc(SCc2ccccc2Cl)s1	Dicer inh 11
CCOC(=O)c1cnn(-c2ccc(Cl)c(Cl)c2)c1C	none
Cc1c(C#N)c(Sc2ccccc2)nc2ccccc12	none
O=C(c1ccc(Cl)cc1)c1c(O)cc(-c2ccc(Cl)cc2)oc1=O	none
Cc1sc2c(c1C)C(=O)/C(=C\Nc1cccnc1)S(=O)(=O)N2C	none
O=S1(=O)CCC(NS(=O)(=O)c2ccc(-c3ccccn3)s2)C1 (centres undefined)	none
CC1CCN(c2nc3c(c(=O)n(Cc4cccc(Br)c4)c(=O)n3C)n2C)CC1	none
COc1cccc(-c2nc(-c3ccc(Cl)cc3)no2)c1	Dicer inh 3
O=C1CSc2ccc(C(F)(F)F)cc2N1Cc1ccccc1	none
CCN(CC)CCn1c(=O)c(Cc2ccc(OC)cc2)nc2ccccc21	none
CCC1(C)Cc2[nH]c(=O)c(C(=O)O)cc2CO1 (centres undefined)	none
CCOC(=O)C1=C(C)NC(C)=C(C(=O)OC)C1c1cccc([N+](=O)[O-])c1 (centres undefined)	none
Cn1/c(=N/N=c2\oc3ccccc3n2C)oc2ccccc21	none
CCCCCNc1ncnc2c1sc1nc3c(cc12)COC(C)(C)C3	none
NNCCc1ccccc1	none
Cc1nn(C)cc1NC(=O)c1cc2n(n1)C(C(F)(F)F)CC(c1ccco1)N2 (centres undefined)	none
NC(=O)Cn1c(CSc2nc3ccccc3n2Cc2ccccc2)nc2ccccc21	Dicer inh 4.2
O=C1CC(c2nc3ccccc3n2CCc2ccccc2)CN1c1ccccc1 (centres undefined)	Dicer inh 4.3
Nc1[nH]c(=S)[nH]c(=O)c1C(c1ccc(Cl)cc1Cl)c1c(N)[nH]c(=S)[nH]c1=O	Dicer inh 3.4
CC1CCN(c2oc(COc3ccccc3Cl)nc2C#N)CC1	none
COc1cc(Sc2ccc(Cl)cc2)ccc1[N+](=O)[O-]	none
C=CCOc1ccc(C2c3c(oc4ccc(C)cc4c3=O)C(=O)N2CCCN2CCOCC2)cc1 (centres undefined)	none
COC(=O)c1nc2c(C)cccn2c1F	Dicer inh 3.1
CC1(C)COC(c2ccc(Cl)cc2)=N1	none
Cc1cc2ncc(-c3ccnc(SCC(=O)c4ccc(Cl)cc4)n3)c(C)n2n1	none
Cc1onc(-c2c(Cl)cccc2Cl)c1NC(=O)O/N=C(\N)c1ccc([N+](=O)[O-])s1	none
Fc1cccc(Nc2ncnc3c2oc2ccccc23)c1	none
Cc1cc(C)c(S(=O)(=O)N(C(=O)c2ccncc2)c2ccc3oc(=O)sc3c2)cc1C	Dicer inh 5
Cc1nn(-c2ccccc2)cc1/C=N/NC(=O)Cn1nc2n(c1=O)-c1ccccc1SC2	none
O=C(Nc1ccc(Cl)cc1)NC1Cc2ccccc2C1	none
CSc1ccc(C2Nc3ccc4ncccc4c3C3=C2C(=O)CCC3)cc1 (centres undefined)	none
CC(=O)c1ccc(OCc2ccccc2)c(C)c1OC(=O)c1cccs1	none
O=C(N/N=C/C=N/Nc1ccccc1)c1sc2ccccc2c1Cl	none
CCCCOC(=O)Cn1nnc2sc3c(c2c1=O)CCCC3	none
C#C[C@]1(O)CC[C@H]2[C@@H]3CCC4=Cc5oncc5CC4(C)[C@H]3CCC21C (some centres undefined)	none
CCOC(=O)/C(C#N)=C/NCCc1ccncc1	none
Cc1nnc(NC(=O)CCC(=O)O)s1	none
CCN(CC)CCNc1ncnc2c1sc1nc3c(cc12)COC(C)(C)C3	none
COC(=O)C1=C(C)NC2=C(C(=O)CCC2)C1c1ccccn1 (centres undefined)	Dicer inh 3.26
CCOC(=O)CSC(=O)NC(=O)c1snnc1C	none
CCc1ccc(CN(C)CCc2ccccn2)cc1	none
COc1ccc(OC)c(Sc2ccc([N+](=O)[O-])cc2)c1	Dicer inh 4.5
O=C1NC(=S)S/C1=C\c1ccc([N+](=O)[O-])s1	none
Cc1ccn2cc(-c3cccc(S(=O)(=O)N4CCCC4)c3)nc2c1	none
O=C(Cc1cccs1)Nc1ccc(Br)cc1C(=O)O	none
COCCCN=C1NC(=O)C(CC(=O)Nc2ccccc2Cl)S1 (centres undefined)	Dicer inh 3.1
Cc1cc(Nc2ccccc2Cl)c2ccccc2n1	none
C/C(=N\N=C(/C)c1ccc(C)cc1C)c1ccc(C)cc1C	none
Cc1onc(-c2ccccc2Cl)c1C(=O)Nc1ccccc1CC1c2ccccc2CCN1C (centres undefined)	none
Cc1ccc(C)n1-c1cccc(N)c1	none
Clc1cccc(Nc2nnns2)c1Cl	none
Cc1ccccc1-c1n[nH]c(=S)o1	none
Cc1cc(NC(=O)Nc2cccc(C(F)(F)F)c2)n(C)n1	none
COC(=O)c1cc(=O)n2c(c1C(=O)c1ccc(Cl)cc1)SCC2	Dicer inh 5.6
CC(C)CC1Oc2ccccc2C2CC(c3ccccc3O)=NN12 (centres undefined)	Dicer inh 5.3
O=C(O)C1CC(=O)N(Cc2ccco2)C1 (centres undefined)	none
CCc1cccc(C)c1N=C(C#N)C1=C(O)c2ccccc2C1=O	none
COc1cccc(-c2nnc(SCc3ccc(Cl)cc3)o2)c1	Dicer inh 3.1
OC[C@H](O)[C@H](O)[C@@H](O)C1Nc2ccccc2S1 (some centres undefined)	none
c1ccc(-c2nnc(N3CCc4ccccc43)nc2-c2ccccc2)cc1	none
c1ccc2c(c1)NC(c1ccc3c(c1)CCO3)n1cccc1-2 (centres undefined)	Dicer inh 3.4
CCOC(=O)NC(=S)Nc1ccc(F)cc1	Dicer inh 6.7
CCOC(=O)CCn1cnc2c1c(=O)n(C)c(=O)n2C	none
CN(C)Cc1c(O)ccc2c(=O)c(Oc3ccc4ccccc4c3)c(C(F)(F)F)oc12	none
CCOC(=O)c1cc(=O)c2c(OCc3ccccc3)ccc(C(C)(C)C)c2o1	none
CCOC(=O)CCC(=O)Nc1sc2c(c1C(=O)OC)CCCC2	none
Cc1ccc(N2C(=O)C3ON(c4ccccc4)C(c4ccncc4)C3C2=O)cc1Cl (centres undefined)	none
CCOC(=O)c1cc(C)ccc1NC(=S)Nc1cccc(Cl)c1	none
O=C1Nc2ccccc2/C1=C/c1ccc2nsnc2c1	none
CCCCOc1ccc(S(=O)(=O)n2cnc(C)c2)cc1	none
COC(=O)C1=C(C)N=c2s/c(=C/c3ccc4c(c3)OCO4)c(=O)n2C1c1ccccc1 (centres undefined)	none
